High-throughput results from PubChem.
RGS4 inh: human RGS4 inhibition; Potency, µM (series often up to 114 µM), hits mostly inhibitors; hit rate 0.039% among 390,000; Transcreener GDP fluorescence polarization, RGS4-accelerated GTP hydrolysis; active = well fitted inhibition curve with a large enough effect; inconclusive = small, poorly fitted or top-dose-only effect; inactive = no such curve, though single readings can be large or run the other way; also: nearly all actives have a fitted effect of over 75% in size
Target sequence (P49798 whole entry, looked up): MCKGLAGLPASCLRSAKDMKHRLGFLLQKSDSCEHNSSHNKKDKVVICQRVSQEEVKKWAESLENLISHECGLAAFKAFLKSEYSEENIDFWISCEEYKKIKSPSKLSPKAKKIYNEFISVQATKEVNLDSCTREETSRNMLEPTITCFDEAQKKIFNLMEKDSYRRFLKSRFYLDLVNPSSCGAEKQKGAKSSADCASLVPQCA
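MLSMR compounds (23 nl, pin-transferred) preincubated 10 min at room temperature with a 500nM (2x) first reagent, then RGS4 at 900nM (2x) plus Transcreener GDP mix added; fluorescence polarization (620/688 nm) read before and after 90 min at 30 °C.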
pAkt inh: blocks phosphorylation of Akt | Neuro2A IGF-stimulated pAkt S473 HTRF, 20 min; active compounds read low | activity change, % for hits at 50 µM | hit rate 0.32% among 360,000 | AID 651550; in the data active = activity change below about -80%; inconclusive = mostly about -51% to -80%
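Neuro2A cells in DMEM with 0.5% FBS, overnight at 37 deg C, given compound at single 50 µM final, then IGF (6 nM final) for 20 min at 37 deg C. Lysed; phospho-Akt Ser473 by HTRF after 24 h, 665/615 ratio.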
DRD3 agonist: activates the human D3 dopamine receptor; max activation, %; D3R DiscoveRx beta-arrestin cells, luminescence, 90 min; hit rate 0.58% among 410,000; in the data active = max activation above about 30%
Target sequence (P35462 whole entry, looked up): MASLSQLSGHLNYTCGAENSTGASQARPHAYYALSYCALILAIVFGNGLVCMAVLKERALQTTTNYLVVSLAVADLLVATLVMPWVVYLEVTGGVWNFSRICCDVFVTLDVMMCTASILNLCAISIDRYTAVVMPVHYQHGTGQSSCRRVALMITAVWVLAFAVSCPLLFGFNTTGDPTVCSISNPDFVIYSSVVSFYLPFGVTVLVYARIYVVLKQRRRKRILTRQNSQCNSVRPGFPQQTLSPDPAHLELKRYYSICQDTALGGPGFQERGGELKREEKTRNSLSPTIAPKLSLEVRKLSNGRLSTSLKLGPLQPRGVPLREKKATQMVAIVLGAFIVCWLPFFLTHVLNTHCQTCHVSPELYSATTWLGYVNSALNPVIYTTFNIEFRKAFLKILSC
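Cells at 1500/well, incubated overnight, then treated with pinned compounds (dopamine as control) for 90 min at 37 degrees C. DiscoveRx reagent added for 30 - 60 minutes at room temperature; luminescence read.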
PI4K2A inh: inhibitors of human PI4K2A; Q9BTU6; purified PI4K2A, ADP-Glo luminescence, 1 h; active compounds read low; hit rate 0.13% among 420,000; activity change, negative = inhibition, % at 76.9 µM; in the data active = activity change below about -50%; inconclusive = mostly about -30% to -49%
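In this quantitative HTS, ADP production by PI4K2A was quantified luminescently after 1 h at ambient temperature; 100 microM adenosine served as plate-quality control.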
D3 antag: D3 dopamine receptor (human) antagonism; P35462; D3R cells, DiscoveRx beta-arrestin luminescence, antagonist mode; active compounds read low; max response, negative = inhibition, %; hit rate 2.5% among 360,000; AID 652054; in the data active = max response below about -50%; inconclusive = no clear call, values can overlap the other calls
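Cells expressing the human receptor were seeded at 1500 cells/well, incubated overnight at 37 degrees C in 5% CO2, then exposed to library compounds with dopamine controls for 90 minutes at 37 degrees C before luminescent detection.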
LDHA block: blocks human lactate dehydrogenase A; purified LDHA, NADH/diaphorase-resazurin fluorescence; active compounds read low; hit rate 0.15% among 480,000; activity change, % (values are at about 110 or 230 µM); P00338; AID 1347041; in the data active = activity change below about -30%; inconclusive = mostly about -25% to -30%
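Enzyme activity of human lactate dehydrogenase 5 (2 nM; 0.06 mM NADH, 0.2 mM pyruvate, 5 min, RT) is measured via a resazurin/diaphorase fluorescence readout of residual NADH.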
A number is an active result; – = inactive; ? = inconclusive; · = no result given; ! = not active in a repeat; [ ] = another dose, or the depositor's remark. The list is not random: actives were taken first. Their share in the collection is about 2.8%.

SMILES	RGS4 inh	pAkt inh	DRD3 agonist	PI4K2A inh	D3 antag	LDHA block
COc1ccc(C(CNC(=O)COc2cccc(C)c2)N2CCCC2)cc1 (stereo not drawn)	–	–	–	–	-76	–
Cc1oc(-c2ccccc2F)nc1CN1CCC(C(=O)NCc2cccs2)CC1	–	–	–	–	-52	–
O=C(CSc1nnc(Cc2cccs2)n1C1CCCCC1)N1CCN(C(=O)c2ccco2)CC1	–	–	–	–	-62.5	–
CN(C)c1ccc(C2C3=C(CCCC3=O)OC3=C2C(=O)CCC3)cc1	–	–	–	–	-55	–
O=P(O)(CCc1ccccc1)C(O)c1ccccc1 (stereo not drawn)	–[11.4 µM]	–	–	–	–	–
CCCCCCCCCCCCCC(=O)O[C@H](CC(=O)O)C[N+](C)(C)C	–	·	·	·	·	·
CCOc1ccc(N2CC(C(=O)Nc3nnc(Cc4ccc(OC)c(OC)c4)s3)CC2=O)cc1 (stereo not drawn)	–	–	–	–	–	–
Cc1c(S(=O)(=O)N2CCN(c3cccc(C(F)(F)F)c3)CC2)c(=O)n(C)c(=O)n1C	–	–	–	–	–	–
Cc1ccc2nc(Nc3ccccc3C)cc(C)c2c1	·	·	·	·	·	–
Cc1cc(C)c2ccc3ccccc3c2n1	·	·	·	·	·	–
Cc1cc(SC#N)cc(C)c1NC(=O)CCl	–	–	–	–	–	–
N=c1sccn1CC(=O)N1CCc2ccccc21	–	–	–	–	-65	–
Cc1ccc(CN(C)C(=O)Cn2cnc3c2c(=O)n(C)c(=O)n3C)o1	·	·	·	·	·	–
COC(=O)[C@@]1(Cc2ccccc2)[C@H]2C(=O)N(Cc3ccccc3)C(=O)[C@H]2[C@H]2CN=C(SCc3ccc(Cl)cc3)N21	–	–	–	–	–	–
O=C(NCCc1csc(-c2ccc(C(F)(F)F)cc2)n1)C(=O)Nc1ccccc1F	·	·	·	·	·	–
CCOC(=O)C1CCCN(C(=O)c2cnn3c(C(F)(F)F)cc(-c4ccccc4)nc23)C1 (stereo not drawn)	–	·	–	–	–	–
CN(CC(=O)NC(C)(C)C)c1nc2ccccc2o1	·	·	·	·	·	–
O=C(CCN1C(=O)/C(=C/c2ccc(Cl)cc2)SC1=S)Nc1cccc(C(=O)O)c1	?	–	–	–	–	–
COc1ccc(C(=O)N/N=C(\C)c2ccccn2)cc1OC	–	–	–	–	-54	–
COc1ccc(CCNc2nc(Cl)nc(NC(C)(C)CO)n2)cc1OC	–	–	–	–	–	–
CC1=C(C(=O)OCC2CCCO2)C(c2ccccc2Cl)NC(=O)N1 (stereo not drawn)	–	-99%	–	–	?	–
O=C(N[C@@H](Cc1ccccc1)C(=O)OCc1ccccc1)c1nc[nH]c1C(=O)NCc1ccccc1	–	–	–	–	-75.5	–
Cc1nc(SCCCSc2n[nH]c(C)n2)n[nH]1	–	–	–	–	-69.5	–
Cn1c(=O)[nH]c(=O)c2c1nc(OC(=O)c1ccccc1)n2CC(O)COc1ccccc1 (stereo not drawn)	–	-126.1%	–	–	–	–
CN(C)c1ccc(/C=C/c2noc(-c3ccccc3O)n2)cc1	?	·	–	–	·	–
SMILES	RGS4 inh	pAkt inh	DRD3 agonist	PI4K2A inh	D3 antag	LDHA block
Cc1[nH]c2ccccc2c1C(=O)CSc1ccc2c(c1)OCCCO2	·	·	·	·	·	–
COc1ccc(NC(=S)N(CCC(C)C)C2CCN(C(C)C)CC2)cc1	–	–	–	–	-54	–
Cc1nc2cc(NC(C)C(=O)Nc3ccccc3C(F)(F)F)ccc2o1 (stereo not drawn)	·	·	·	·	·	–
COc1ccc(CC(CC(=O)O)C(=O)NCc2ccccc2)cc1 (stereo not drawn)	–	–	–	–	-68.8	–
O=C(CCN1CCN(c2ccccc2)CC1)NNC(=O)c1ccccc1	·	–	–	–	-54	–
CCOC(=O)C1CCCN(C(=O)c2cc3nc(-c4cccc(OC)c4)cc(C(F)(F)F)n3n2)C1 (stereo not drawn)	–	–	52	–	–	–
CCN(CC)S(=O)(=O)c1cccc(NC(=O)COc2ncnc3sccc23)c1	–	–	–	–	-63.1	–
Cc1ccc(S(=O)(=O)CC(=O)Nc2cc(C(C)(C)C)no2)cc1	·	·	·	·	·	–
CC(C)c1ccc2c(c1)C1(CC(=O)Nc3c1sc(C(=O)O)c3-c1ccccc1)C(=O)N2C (stereo not drawn)	·	·	·	·	·	–
Oc1ccc(Cl)cc1/C=C/c1ccc2cccc(O)c2n1	–	–	–	–	?	–
CN(Cc1ccccc1)CC(O)COc1ccc(CNCCc2cccnc2)cc1 (stereo not drawn)	–	–	–	–	–	–
Cn1cc(CN2CCC(C(=O)NC(c3ccc(-c4ccccc4)cc3)c3cnccn3)CC2)c2ccccc21 (stereo not drawn)	·	–	–	–	?	–
C/C=C/c1ccc(OCCCNC)c(OC)c1	–	-118.9%	–	–	–	–
COC(=O)c1sccc1-c1ccc(C(=O)Nc2ccccc2)o1	–	-128.2%	–	–	–	–
CC(C)(C)OC(=O)Nc1ccc(C(=O)NCC(c2ccco2)N2CCCCC2)cc1 (stereo not drawn)	·	·	·	·	·	–
O=C(NC(=S)NNC(=O)c1ccccc1O)c1cccc([N+](=O)[O-])c1	–	–	43.1	–	–	–
CCCCn1c(=O)[nH]c(=O)c2c1nc(Cn1ncc(Cl)c(Cl)c1=O)n2CCC	?	–	–	–	-64.4	–
O=C(O)/C=C/c1cc(Cl)ccc1OCc1ccccc1	·	·	·	·	·	–
O=c1[nH]ncc(N2CCN(Cc3ccccc3)CC2)c1Cl	–	–	–	–	-71	–
Cc1ccc(CCC2C3=C(CCCC3=O)OC3=C2C(=O)CCC3)cc1	–	·	30.4	–	?	–
CCOc1ccc2nc(NC(=O)CCNC(=O)c3ccccc3Cl)sc2c1	·	·	·	·	·	–
CC(C(=O)NC(C)(C)C)N(C(=O)CS(=O)CC(=O)Nc1ccc(F)cc1)C1CCCC1 (stereo not drawn)	–	–	37	–	–	–
CC1=NN(c2ccc(N)cc2)C(=O)C1	–[11.4 µM]	–	–	-66	?	–
Oc1cc(O)cc(/C=C/c2ccc(O)c(O)c2)c1	21.2µM!	–	–	-52.9	–	–
COc1cc(OC)cc(C(=O)N2CCN(C3CCN(Cc4ccccc4)CC3)CC2)c1	–	·	–	–	-62.3	-31.4
Fc1ccc(N2CCN(Cc3ccccn3)CC2)cc1	–	–	–	–	–	-30.6
Cc1cccc(C(=O)Nc2ccccc2SC2CCCC2)c1I	·	·	·	·	·	–
